This note sets out measurements from PubChem BioAssay (EPA / NIEHS).

The structures appear in SMILES notation. Records with an inconclusive call do not appear. Active and inactive are the calls of the source. The calls were made as follows, unless noted: active = hit-call score of the fitted dose curve at least 0.9, where 1 is the maximum; inactive = score below 0.9.

In general, AC50 refers to the concentration giving half of the maximal activity seen.

The nature of assay [1]: ATG_CRE_CIS: Attagene CIS-FACTORIAL HepG2 Assay for human cAMP Responsive Element (CRE) binding protein 3 (AID 2282926). The conditions noted are these: HepG2 CRE cis-reporter, Attagene multiplexed mRNA; actives raise or lower the signal. An outline of the steps:
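HepG2 cells transiently transfected with cis-element-driven multiple reporter transcription units; CRE reporter mRNA measured 24 h after dosing by RT-PCR, 6-FAM labelling, HpaI digestion and capillary electrophoresis. Bidirectional fit versus DMSO baseline.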

In assay [2] the target is CCAAT/enhancer-binding protein beta (Homo sapiens) (UniProt P17676). Briefly: ATG_C_EBP_CIS: Attagene CIS-FACTORIAL HepG2 Assay for human CCAAT/Enhancer Binding Protein (C/EBP) beta (AID 2282927). The conditions noted are these: HepG2 Attagene cis-factorial transcription factor reporter; actives raise or lower the signal. In outline:
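HepG2 transiently transfected with multiplexed reporter units under cis-regulatory promoters reporting endogenous C/EBPb activity. After 24 h exposure, reporter mRNA assayed by RT-PCR, fluorescent labelling, HpaI digestion and capillary electrophoresis; bidirectional fitting versus DMSO.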

Assay [3] in a line: ATG_DR4_LXR_CIS: Attagene CIS-FACTORIAL HepG2 Assay for human Liver X Receptor (LXR), DR4 submotif (AID 2282929). The conditions noted are these: HepG2 Attagene DR4 cis-reporter, mRNA transcription; actives raise or lower the signal. In outline: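 DR4 cis-reporter in HepG2, 24 h exposure. Detection: RT-PCR, 6-FAM labelling, CE fragment analysis. Endpoint fitted bidirectionally, DMSO = baseline.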

A short description of assay [4]: ATG_AP_2_CIS: Attagene CIS-FACTORIAL HepG2 Assay for human Activator Protein 2 (AP-2) (AID 2282932). The following applies: HepG2 AP-2 cis-reporter, Attagene transcription factor profiling; actives raise or lower the signal. In outline:
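HepG2 cells transiently transfected with cis-element reporter units and exposed for 24 h. Reporter mRNA measured by RT-PCR, FAM labelling, HpaI digestion and capillary electrophoresis. Changes in either direction fitted relative to DMSO.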

A short description of assay [5]: ATG_BRE_CIS: Attagene CIS-FACTORIAL HepG2 Assay for human Bone Morphogenetic Protein (BMP) Response Element (BRE) (AID 2282933). The conditions noted are these: HepG2 BMP response element reporter, Attagene transcription factor profiling; actives raise or lower the signal. An outline of the steps:
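HepG2 cells transiently transfected with CIS reporter units (endogenous TF activity, BMP response element), dosed 24 h. Reporter mRNA quantified by RT-PCR, fluorescent labelling and capillary electrophoresis; bidirectional fit vs DMSO baseline.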

Assay [6] deals with Transcription factor E2F1 (Homo sapiens) (UniProt Q01094). Put plainly: ATG_E2F_CIS: Attagene CIS-FACTORIAL HepG2 Assay for human E2F Transcription Factor 1 (AID 2282935). The following applies: HepG2 Attagene cis-reporter, E2F reporter RNA transcripts; actives raise or lower the signal. An outline of the steps: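 Endogenous E2F1 activity read through cis-promoter reporter units transfected into HepG2. After 24 h compound treatment, reporter mRNA measured by RT-PCR, HpaI digestion and capillary electrophoresis. Bidirectional fit versus DMSO.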

Assay [7] in a line: ATG_EGR_CIS: Attagene CIS-FACTORIAL HepG2 Assay for human Early Growth Response 1 (EGR1) (AID 2282938). The conditions noted are these: HepG2 Attagene CIS-FACTORIAL EGR reporter mRNA; actives raise or lower the signal. An outline of the steps:
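Endpoint derived by bidirectional fitting versus DMSO vehicle. Method: cis-promoter reporter units transfected into HepG2, 24 h dosing, RNA isolation, RT-PCR with 6-FAM primer extension and HpaI digestion, then capillary electrophoresis fluorescence detection.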

Assay [8] in a line: ATG_M_19_CIS: Attagene CIS-FACTORIAL HepG2 Assay for M19 Transcription Factor (Internal Marker) (AID 2282939). The following applies: HepG2 Attagene CIS-FACTORIAL M19 internal marker reporter; actives raise or lower the signal. An outline of the steps:
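HepG2 cells transiently transfected with cis-regulated multiplexed reporter units, dosed 24 h. Reporter mRNA quantified by RT-PCR and capillary electrophoresis; internal background marker fitted bidirectionally versus DMSO.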

Assay [9] can be described thus: ATG_Ets_CIS: Attagene CIS-FACTORIAL HepG2 Assay for human Erythroblast Transformation Specific (ETS) (AID 2282941). The conditions noted are these: HepG2 ETS cis-reporter transcription, actives raise or lower the signal. An outline of the steps: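 Steps: transfect HepG2 with multiple reporter units; treat compound 24 h; isolate RNA, DNase-treat, reverse-transcribe; PCR-amplify, label with 6-FAM, digest with HpaI; separate by capillary electrophoresis. Activity fitted both directions versus DMSO.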

Assay [10] has as its target Hepatocyte nuclear factor 3-beta (Homo sapiens) (UniProt Q9Y261). Put plainly: ATG_FoxA2_CIS: Attagene CIS-FACTORIAL HepG2 Assay for human Forkhead box A2 (FOXA2) (AID 2282942). The following applies: HepG2 cis-reporter transcription factor activity, 24 h; actives raise or lower the signal. In outline:
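Measured: reporter mRNA induction or loss in HepG2 transiently carrying multiple cis-regulated reporter units, 24 h after dosing. Quantified by RT-PCR plus capillary electrophoresis, normalised to DMSO.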

Assay [11] in a line: ATG_FoxO_CIS: Attagene CIS-FACTORIAL HepG2 Assay for human Forkhead box O (FoxO) (AID 2282943). The following applies: HepG2 Attagene cis-reporter, FoxO element, mRNA; actives raise or lower the signal. An outline of the steps:
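HepG2 cells transiently transfected with cis-element-driven reporter units report endogenous FoxO activity. After 24 h chemical exposure, reporter mRNA quantified by RT-PCR, fluorescent labeling, HpaI digestion and capillary electrophoresis; bidirectional fit versus DMSO.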

A short description of assay [12]: ATG_GATA_CIS: Attagene CIS-FACTORIAL HepG2 Assay for human GATA Binding Protein (AID 2282944). The conditions noted are these: HepG2 GATA cis-element reporter, Attagene multiplex mRNA; actives raise or lower the signal. In outline:
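HepG2 cells transiently transfected with multiplexed cis-element reporter units measure endogenous GATA activity; after 24 h compound exposure, reporter mRNA quantified by RT-PCR and capillary electrophoresis. Changes fitted in both directions vs DMSO.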

Assay [13] in a line: ATG_GLI_CIS: Attagene CIS-FACTORIAL HepG2 Assay for human Zinc Finger Protein GLI1 (AID 2282945). The conditions noted are these: HepG2, Attagene cis-factorial reporter mRNA, GLI element; actives raise or lower the signal. In outline:
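Transiently transfected HepG2 cells report endogenous transcription factor activity via cis-element-driven reporter units. After 24 h compound exposure, reporter mRNA was measured by RT-PCR with capillary electrophoresis; bidirectional fitting against DMSO baseline.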

Assay [14] in a line: ATG_M_06_CIS: Attagene CIS-FACTORIAL HepG2 Assay for M06 Transcription Factor (Internal Marker) (AID 2282950). The following applies: HepG2 Attagene CIS-FACTORIAL M06 internal marker reporter; actives raise or lower the signal. In outline: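 Internal background marker within multiplexed cis-reporter HepG2 system. Cells transiently transfected, dosed 24 h; reporter mRNA measured by RT-PCR, HpaI digestion and capillary electrophoresis. Bidirectional fit relative to DMSO.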

Assay [15] addresses Hepatocyte nuclear factor 6 (Homo sapiens) (UniProt Q9UBC0). Put plainly: ATG_HNF6_CIS: Attagene CIS-FACTORIAL HepG2 Assay for human Hepatocyte Nuclear Factor 6 (HNF6) (AID 2282952). The following applies: HepG2 Attagene cis-factorial HNF6 reporter transcription; actives raise or lower the signal. In outline: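 HepG2 cells transiently transfected with cis-element-driven multiplexed reporter units measuring endogenous transcription factor activity. After 24 h exposure, reporter mRNA quantified by RT-PCR, FAM-labelled fragments and capillary electrophoresis; bidirectional fitting versus DMSO.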

The nature of assay [16]: ATG_MRE_CIS: Attagene CIS-FACTORIAL HepG2 Assay for human Metal Responsive Element (MRE) (AID 2282954). The following applies: HepG2 MRE cis-reporter transcription, Attagene multiplex; actives raise or lower the signal. An outline of the steps: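 HepG2 cells transiently transfected with cis-element-driven reporter units; mRNA measured 24 h after dosing. Reporter transcripts quantified by RT-PCR, FAM labelling, HpaI digestion and capillary electrophoresis; bidirectional fit versus DMSO.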

For assay [17], the target named is Paired box protein Pax-6 (Homo sapiens) (UniProt P26367). Briefly: ATG_Pax6_CIS: Attagene CIS-FACTORIAL HepG2 Assay for human Paired Box 6 (PAX6) (AID 2282956). The following applies: HepG2 CIS-FACTORIAL PAX6 reporter transcription, RNA readout; actives raise or lower the signal. An outline of the steps:
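Transient MRTU transfection of HepG2 → compound exposure 24 h → TriZol RNA, oligo(dT) RT → PCR, 6-FAM primer extension, HpaI cut → capillary electrophoresis; activity fitted both directions against DMSO.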

Assay [18] in a line: ATG_PXRE_CIS: Attagene CIS-FACTORIAL HepG2 Assay for human Pregnane X Receptor Element (PXRE) (AID 2282957). The conditions noted are these: HepG2 Attagene CIS-FACTORIAL PXRE reporter, mRNA; actives raise or lower the signal. An outline of the steps:
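HepG2 cells transiently transfected with cis-element-driven multiplexed reporter units; after 24 h chemical exposure, reporter mRNA measured by RT-PCR, 6-FAM labelling, HpaI digestion and capillary electrophoresis. Bidirectional fitting relative to DMSO.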

Assay [19] is described as follows: ATG_Sox_CIS: Attagene CIS-FACTORIAL HepG2 Assay for human SRY-box transcription factor (SOX) (AID 2282960). The following applies: HepG2 Attagene cis-factorial SOX reporter, mRNA; actives raise or lower the signal. An outline of the steps:
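Gain- or loss-of-signal endpoint, fitted bidirectionally with DMSO as negative control. Based on reporter mRNA from transfected HepG2 cells harvested 24 h post-treatment and quantified via RT-PCR and capillary electrophoresis.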

The target of assay [20] is Androgen receptor (Homo sapiens) (UniProt P10275). Put plainly: ATG_AR_TRANS: Attagene TRANS-FACTORIAL HepG2 Assay for human Androgen Receptor (AR) (AID 2282973; active = hit-call score of the fitted dose curve at least 0.9, where 1 is the maximum). The following applies: HepG2 Attagene TRANS-FACTORIAL AR reporter transcription. In outline: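 HepG2 cells transiently transfected with AR-Gal4 chimera and GAL4-UAS reporter units; chemical exposure 24 h. Reporter mRNA quantified by RT-PCR with fluorescent labelling and capillary electrophoresis; gain-of-signal fitted against DMSO.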
Sequence of Androgen receptor (Homo sapiens) (P10275 whole entry, looked up, the tested form may be a part): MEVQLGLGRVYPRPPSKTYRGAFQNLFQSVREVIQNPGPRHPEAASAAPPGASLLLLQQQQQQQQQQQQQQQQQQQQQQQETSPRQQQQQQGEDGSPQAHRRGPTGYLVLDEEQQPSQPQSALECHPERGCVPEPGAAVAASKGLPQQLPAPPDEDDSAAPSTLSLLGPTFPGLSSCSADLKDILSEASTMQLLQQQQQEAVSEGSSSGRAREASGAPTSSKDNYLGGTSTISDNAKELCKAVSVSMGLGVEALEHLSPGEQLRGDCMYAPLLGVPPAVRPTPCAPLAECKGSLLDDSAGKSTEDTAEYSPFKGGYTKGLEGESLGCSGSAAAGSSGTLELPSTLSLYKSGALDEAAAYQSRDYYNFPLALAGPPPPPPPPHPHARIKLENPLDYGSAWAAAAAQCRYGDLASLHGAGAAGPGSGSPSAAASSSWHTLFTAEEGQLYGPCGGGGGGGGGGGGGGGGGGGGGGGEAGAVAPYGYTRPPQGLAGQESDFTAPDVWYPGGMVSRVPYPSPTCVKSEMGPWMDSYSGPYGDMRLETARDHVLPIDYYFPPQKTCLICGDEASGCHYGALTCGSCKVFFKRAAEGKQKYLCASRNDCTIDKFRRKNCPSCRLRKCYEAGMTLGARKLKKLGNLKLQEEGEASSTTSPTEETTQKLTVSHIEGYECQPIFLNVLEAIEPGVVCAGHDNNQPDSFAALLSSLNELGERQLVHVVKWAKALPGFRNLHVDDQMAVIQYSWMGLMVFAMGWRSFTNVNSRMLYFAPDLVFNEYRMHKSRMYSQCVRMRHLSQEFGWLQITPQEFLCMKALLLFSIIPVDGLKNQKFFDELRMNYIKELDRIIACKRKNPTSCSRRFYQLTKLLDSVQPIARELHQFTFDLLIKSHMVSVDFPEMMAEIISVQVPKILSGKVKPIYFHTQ

Sequence of CCAAT/enhancer-binding protein beta (Homo sapiens) (P17676 whole entry, looked up): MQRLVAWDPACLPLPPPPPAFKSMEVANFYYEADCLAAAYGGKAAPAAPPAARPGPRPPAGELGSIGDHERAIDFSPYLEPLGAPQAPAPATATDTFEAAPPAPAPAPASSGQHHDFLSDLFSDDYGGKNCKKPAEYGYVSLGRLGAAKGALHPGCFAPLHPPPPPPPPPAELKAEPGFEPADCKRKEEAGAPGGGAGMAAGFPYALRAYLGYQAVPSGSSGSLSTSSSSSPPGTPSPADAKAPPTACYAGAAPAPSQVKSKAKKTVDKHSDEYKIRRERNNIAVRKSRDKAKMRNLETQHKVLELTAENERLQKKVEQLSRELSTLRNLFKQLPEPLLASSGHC
Sequence of Transcription factor E2F1 (Homo sapiens) (Q01094 whole entry, looked up): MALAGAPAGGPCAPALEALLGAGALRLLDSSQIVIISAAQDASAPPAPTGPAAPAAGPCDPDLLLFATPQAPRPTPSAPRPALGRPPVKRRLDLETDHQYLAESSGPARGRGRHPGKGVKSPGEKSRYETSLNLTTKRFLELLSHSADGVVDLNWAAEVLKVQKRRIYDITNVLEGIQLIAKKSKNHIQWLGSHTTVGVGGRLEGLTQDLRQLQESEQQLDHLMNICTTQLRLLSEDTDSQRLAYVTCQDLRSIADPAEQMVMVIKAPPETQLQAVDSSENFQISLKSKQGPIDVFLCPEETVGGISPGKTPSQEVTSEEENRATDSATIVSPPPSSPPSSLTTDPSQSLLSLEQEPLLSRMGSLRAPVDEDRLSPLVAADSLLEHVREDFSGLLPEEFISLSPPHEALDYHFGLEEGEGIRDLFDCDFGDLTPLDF
Sequence of Hepatocyte nuclear factor 3-beta (Homo sapiens) (Q9Y261 whole entry, looked up): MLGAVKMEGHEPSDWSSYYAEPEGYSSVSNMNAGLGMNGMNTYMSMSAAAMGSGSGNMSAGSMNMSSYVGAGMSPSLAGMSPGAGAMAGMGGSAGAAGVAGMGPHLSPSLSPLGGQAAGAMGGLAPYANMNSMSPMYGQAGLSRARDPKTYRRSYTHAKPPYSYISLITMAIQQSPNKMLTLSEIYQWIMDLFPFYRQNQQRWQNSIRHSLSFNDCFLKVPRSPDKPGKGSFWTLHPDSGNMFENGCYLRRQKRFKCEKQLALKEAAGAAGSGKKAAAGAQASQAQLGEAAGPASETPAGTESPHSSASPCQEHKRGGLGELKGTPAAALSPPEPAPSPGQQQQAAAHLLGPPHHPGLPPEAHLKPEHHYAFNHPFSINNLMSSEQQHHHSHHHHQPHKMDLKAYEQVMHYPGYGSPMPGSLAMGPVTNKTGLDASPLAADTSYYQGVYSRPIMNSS
Sequence of Paired box protein Pax-6 (Homo sapiens) (P26367 whole entry, looked up): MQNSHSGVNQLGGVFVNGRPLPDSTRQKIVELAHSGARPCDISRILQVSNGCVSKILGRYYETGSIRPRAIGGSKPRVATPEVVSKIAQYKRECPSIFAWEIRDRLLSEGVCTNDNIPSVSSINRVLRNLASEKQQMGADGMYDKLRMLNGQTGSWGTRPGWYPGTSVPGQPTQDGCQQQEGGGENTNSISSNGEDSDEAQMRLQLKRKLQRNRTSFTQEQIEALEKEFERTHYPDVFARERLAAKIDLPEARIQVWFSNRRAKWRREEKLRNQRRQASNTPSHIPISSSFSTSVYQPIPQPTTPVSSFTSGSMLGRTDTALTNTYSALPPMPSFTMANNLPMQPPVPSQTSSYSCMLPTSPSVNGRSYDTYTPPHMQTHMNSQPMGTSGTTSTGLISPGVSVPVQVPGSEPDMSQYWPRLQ
Sequence of Hepatocyte nuclear factor 6 (Homo sapiens) (Q9UBC0 whole entry, looked up, the tested form may be a part): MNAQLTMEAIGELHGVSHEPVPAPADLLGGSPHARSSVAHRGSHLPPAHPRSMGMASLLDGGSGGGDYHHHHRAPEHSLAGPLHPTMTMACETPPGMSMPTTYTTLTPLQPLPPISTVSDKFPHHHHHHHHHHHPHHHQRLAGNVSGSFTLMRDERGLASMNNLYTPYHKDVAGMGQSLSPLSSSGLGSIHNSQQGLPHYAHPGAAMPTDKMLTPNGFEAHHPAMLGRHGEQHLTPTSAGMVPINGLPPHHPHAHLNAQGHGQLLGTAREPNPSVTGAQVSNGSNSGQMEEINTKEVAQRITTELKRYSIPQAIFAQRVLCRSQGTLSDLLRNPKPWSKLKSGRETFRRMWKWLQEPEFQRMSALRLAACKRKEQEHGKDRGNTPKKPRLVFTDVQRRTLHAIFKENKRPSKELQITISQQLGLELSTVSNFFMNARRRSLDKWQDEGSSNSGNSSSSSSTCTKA

Consider `N#CCCCCC#N`, for which the compound was classed as inactive in assay [1], in assay [2], in assay [3], in [4], in assay [5] and in [6]. In addition, the outcome in assay [7], in [8], in assay [9], in [10], in assay [11] and in assay [12] was inactive. Further, the call in assay [13], in assay [14], in assay [15], in assay [16], in assay [17] and in assay [18] was inactive. For the same compound, in assay [19], the compound was called inactive.

Regarding `Oc1ccc(C2(c3ccc(O)cc3)c3ccccc3-c3ccccc32)cc1`, the AC50 in assay [1] is 8.42 µM (active); in [2], 17.1 µM (active); in assay [3], 10.6 µM (active); in assay [6], 19.8 µM (active); in [7], 14 µM (active); in [11], 9.31 µM (active). The AC50 was 14.6 µM (active) in assay [12]; 19.1 µM (active) in assay [13]; 16.8 µM (active) in [15]; 13.1 µM (active) in [16]; 14.9 µM (active) in assay [17]; 2.78 µM (active) in assay [18]. The compound was classed as inactive in [4], in [5], in [8], in assay [9], in [10] and in [14]. Further, the call in assay [19] was inactive.

In the case of `Cl/C=C\CCl`, the compound was classed as inactive in assay [1], in assay [2], in assay [3], in assay [4], in [5] and in assay [6]. The outcome in assay [7], in assay [8], in assay [9], in [10], in assay [11] and in [12] was inactive. Moreover, the result in assay [13], in assay [14], in [15], in assay [16], in [17] and in assay [18] was inactive. For the same compound, the compound was called inactive in assay [19].

For the compound `O=C(F)C(F)(F)C(F)(F)C(F)(F)C(F)F`, the call in assay [20] was inactive.

For the compound `O=[N+]([O-])c1ccc(Cl)cc1`, the result in [1], in assay [2], in assay [3], in assay [4], in assay [5] and in assay [6] was inactive. Moreover, the outcome in [7], in assay [8], in [9], in [10], in assay [11] and in [12] was inactive. Besides, the outcome in assay [13], in assay [14], in [15], in assay [16], in assay [17] and in assay [18] was inactive. Moreover, the call in [19] was inactive.

With `[N-]=[N+]=CC(=O)OC[C@H](N)C(=O)O`, the outcome in [1], in assay [2], in assay [3], in assay [4], in [5] and in assay [6] was inactive. In addition, the call in [7], in [8], in [9], in assay [10], in assay [11] and in assay [12] was inactive. Moreover, the result in assay [13], in assay [14], in assay [15], in assay [16], in assay [17] and in [19] was inactive. For the same compound, in assay [18], the AC50 is 26 µM (active).
